# “And” between values parts separate entries of the source, which are not always exact repeats. Equal values may be shown once. Records with an inconclusive call do not appear. Entries that show only a call come without a potency. Where a structure was tested more than once in an assay, its records may differ in their call. The source made the active and inactive calls. The call rests on the fitted dose curve; in most records, active means well fitted curve in the direction sought with a large enough effect in the repeat runs; inconclusive means weak or mixed curves; inactive means no such curve, though single readings can be large; an effect the other way counts as inactive or inconclusive.
# Experiments:
# [1] = A CellTox Green Cytotoxicity Assay to monitor cytotoxicity in HEK293 cells - 40 hour (AID 1224871); further: nearly all actives have a fitted effect of over 45% in size; further: potency means the concentration at half of the fitted maximal effect
# Method in brief: (§1)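 Each value comes from one timepoint of a single continuous run in which HEK293 cells with CellTox Green were exposed to compound for up to 40 h at 37 C, dye fluorescence rising with cell death.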
# [2] = qHTS RealTime-Glo MT Cell Viability Assay in HEK293 cells - 16 hour (AID 1224872); further: nearly all actives have a fitted effect of over 50% in size; further: potency means the concentration at half of the fitted maximal effect
# Method in brief: (§2)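 Reads taken at 0, 8, 16, 24, 32 and 40 h from the same wells. HEK293 cells (600/well) carried RealTime-Glo reagents from seeding, with compound added after a 5 h settle at 37 C.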
# [3] = qHTS RealTime-Glo MT Cell Viability Assay in HepG2 cells - 8 hour (AID 1224873); further: nearly all actives have a fitted effect of over 55% in size; further: potency means the concentration at half of the fitted maximal effect
# Method in brief: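 HepG2 cells mixed with RealTime-Glo MT reagents (NanoLuc plus cell-permeant prosubstrate) were seeded at 600 cells/well, incubated 5 h at 37 C/5% CO2, then pinned with compounds in DMSO; nonlytic luminescence tracked viability during 40 h treatment.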
# [4] = qHTS RealTime-Glo MT Cell Viability Assay in HEK293 cells - 40 hour (AID 1224874); settings: RealTime-Glo luminescence; max response: stronger effect = lower value; further: nearly all actives have a fitted effect of over 50% in size; further: potency means the concentration at half of the fitted maximal effect
# Method in brief: (§3)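 qHTS format; HEK293 cells with NanoLuc/prosubstrate reagent, 37 C/5% CO2 for 5 h pre-dosing; compounds 23 nL in DMSO; luminescence at each time point reflects viable cells.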
# [5] = A CellTox Green Cytotoxicity Assay to monitor cytotoxicity in HEK293 cells - 24 hour (AID 1224875); further: nearly all actives have a fitted effect of over 45% in size; further: potency means the concentration at half of the fitted maximal effect
# Method in brief: as §1
# [6] = A CellTox Green Cytotoxicity Assay to monitor cytotoxicity in HepG2 cells - 16 hour (AID 1224876); further: nearly all actives have a fitted effect of over 45% in size; further: potency means the concentration at half of the fitted maximal effect
# Method in brief: (§4)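 Continuous culture of HepG2 cells with a membrane-impermeant DNA dye; rising fluorescence marks dead cells. Compound exposure lasted up to 40 h at 37 C, with reads every 8 h from 0 h.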
# [7] = qHTS RealTime-Glo MT Cell Viability Assay in HepG2 cells - 32 hour (AID 1224877); further: nearly all actives have a fitted effect of over 55% in size; further: potency means the concentration at half of the fitted maximal effect
# Method in brief: (§5)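 HepG2 suspension premixed with RealTime-Glo reagents is plated at 600 cells per well and left 5 h at 37 C/5% CO2. Compounds in DMSO then go in, and bioluminescence reflecting viable cell number is recorded over 40 h.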
# [8] = A CellTox Green Cytotoxicity Assay to monitor cytotoxicity in HepG2 cells - 24 hour (AID 1224878); further: nearly all actives have a fitted effect of over 45% in size; further: potency means the concentration at half of the fitted maximal effect
# Method in brief: as §4
# [9] = A CellTox Green Cytotoxicity Assay to monitor cytotoxicity in HepG2 cells - 40 hour (AID 1224879); further: nearly all actives have a fitted effect of over 40% in size; further: potency means the concentration at half of the fitted maximal effect
# Method in brief: as §4
# [10] = qHTS RealTime-Glo MT Cell Viability Assay in HEK293 cells - 0 hour (AID 1224880)
# Method in brief: as §3
# [11] = A CellTox Green Cytotoxicity Assay to monitor cytotoxicity in HEK293 cells - 32 hour (AID 1224881); further: nearly all actives have a fitted effect of over 40% in size; further: potency means the concentration at half of the fitted maximal effect
# Method in brief: as §1
# [12] = A CellTox Green Cytotoxicity Assay to monitor cytotoxicity in HepG2 cells - 0 hour (AID 1224882); further: nearly all actives have a fitted effect of over 35% in size
# Method in brief: as §4
# [13] = A CellTox Green Cytotoxicity Assay to monitor cytotoxicity in HepG2 cells - 32 hour (AID 1224883); further: nearly all actives have a fitted effect of over 50% in size; further: potency means the concentration at half of the fitted maximal effect
# Method in brief: as §4
# [14] = A CellTox Green Cytotoxicity Assay to monitor cytotoxicity in HEK293 cells - 8 hour (AID 1224884); further: nearly all actives have a fitted effect of over 35% in size; further: potency means the concentration at half of the fitted maximal effect
# Method in brief: as §1
# [15] = qHTS RealTime-Glo MT Cell Viability Assay in HepG2 cells - 16 hour (AID 1224885); further: nearly all actives have a fitted effect of over 50% in size; further: potency means the concentration at half of the fitted maximal effect
# Method in brief: as §5
# [16] = qHTS RealTime-Glo MT Cell Viability Assay in HEK293 cells - 24 hour (AID 1224886); further: nearly all actives have a fitted effect of over 50% in size; further: potency means the concentration at half of the fitted maximal effect
# Method in brief: as §2
# [17] = qHTS RealTime-Glo MT Cell Viability Assay in HEK293 cells - 8 hour (AID 1224887); further: nearly all actives have a fitted effect of over 50% in size; further: potency means the concentration at half of the fitted maximal effect
# Method in brief: as §3
# [18] = A CellTox Green Cytotoxicity Assay to monitor cytotoxicity in HEK293 cells - 16 hour (AID 1224888); further: nearly all actives have a fitted effect of over 35% in size; further: potency means the concentration at half of the fitted maximal effect
# Method in brief: as §1
# [19] = qHTS RealTime-Glo MT Cell Viability Assay in HepG2 cells - 0 hour (AID 1224889); further: nearly all actives have a fitted effect of over 50% in size
# Method in brief: as §5
# [20] = A CellTox Green Cytotoxicity Assay to monitor cytotoxicity in HepG2 cells - 8 hour (AID 1224890); further: nearly all actives have a fitted effect of over 45% in size; further: potency means the concentration at half of the fitted maximal effect
# Method in brief: as §4
compound,measurement,setting,value
CCN(C(=O)c1cc(C)cc(OC[C@H](C)Nc2ccncc2)c1)C(C)C,Potency,[1],inactive
same,Potency,[2],inactive
same,Potency,[3],inactive
same,max response,[4],-9.99% (inactive)
same,Potency,[5],inactive
same,Potency,[6],inactive
same,Potency,[7],inactive
same,Potency,[8],inactive
same,Potency,[9],inactive
same,Potency,[10],inactive
same,Potency,[11],inactive
same,Potency,[12],inactive
same,Potency,[13],inactive
same,Potency,[14],inactive
same,Potency,[15],inactive
same,Potency,[16],inactive
same,Potency,[17],inactive
same,Potency,[18],inactive
same,Potency,[19],inactive
same,Potency,[20],inactive
Nc1ccc2cc(S(=O)(=O)O)cc(O)c2c1N=Nc1ccccc1C(F)(F)F,Potency,[1],inactive
same,Potency,[2],inactive
same,Potency,[3],inactive
same,max response,[4],0.853% (inactive)
same,Potency,[5],inactive
same,Potency,[6],inactive
same,Potency,[7],inactive
same,Potency,[8],inactive
same,Potency,[9],inactive
same,Potency,[10],inactive
same,Potency,[11],inactive
same,Potency,[12],inactive
same,Potency,[13],inactive
same,Potency,[14],inactive
same,Potency,[15],inactive
same,Potency,[16],inactive
same,Potency,[17],inactive
same,Potency,[18],inactive
same,Potency,[19],inactive
same,Potency,[20],inactive
CCCCCCCCCCCC[N+](C)(C)CCCCCCCCCCCC,Potency,[1],17.4 µM (active)
same,Potency,[2],11 µM (active)
same,Potency,[3],12.3 µM (active)
same,Potency,[4],3.89 µM (active)
same,Potency,[5],15.5 µM (active)
same,Potency,[6],9.77 µM (active)
same,Potency,[7],7.76 µM (active)
same,Potency,[8],7.76 µM (active)
same,Potency,[9],7.76 µM (active)
same,Potency,[10],inactive
same,Potency,[11],15.5 µM (active)
same,Potency,[12],inactive
same,Potency,[14],19.5 µM (active)
same,Potency,[15],8.71 µM (active)
same,Potency,[16],6.92 µM (active)
same,Potency,[17],17.4 µM (active)
same,Potency,[18],17.4 µM (active)
same,Potency,[20],19.5 µM (active)
[Cl][Bi]([Cl])([c]1ccccc1)([c]1ccccc1)[c]1ccccc1,Potency,[1],24.4 µM (active)
same,Potency,[2],4.87 µM (active)
same,Potency,[3],10.9 µM (active)
same,Potency,[4],1.94 µM (active)
same,Potency,[5],27.4 µM (active)
same,Potency,[6],10.9 µM (active)
same,Potency,[8],7.71 µM (active)
same,Potency,[9],4.87 µM (active)
same,Potency,[11],24.4 µM (active)
same,Potency,[12],inactive
same,Potency,[15],7.71 µM (active)
same,Potency,[17],21.7 µM (active)
same,Potency,[18],43.4 µM (active)
same,Potency,[20],15.4 µM (active)
CCOC(=O)O[C@H](C)OC(=O)c1ccc2c(c1)cc(C(=O)NC1CCN(C(C)C)CC1)n2Cc1cc(-c2ccc(Cl)s2)on1,Potency,[1],18.2 µM (active)
same,Potency,[2],10.2 µM (active)
same,Potency,[3],16.2 µM (active)
same,Potency,[4],11.5 µM (active)
same,Potency,[5],20.4 µM (active)
same,Potency,[6],11.5 µM (active)
same,Potency,[8],11.5 µM (active)
same,Potency,[9],10.2 µM (active)
same,Potency,[11],18.2 µM (active)
same,Potency,[12],inactive
same,Potency,[13],11.5 µM (active)
same,Potency,[14],51.3 µM (active)
same,Potency,[15],12.9 µM (active)
same,Potency,[17],11.5 µM (active)
same,Potency,[18],45.8 µM (active)
same,Potency,[19],inactive
same,Potency,[20],18.2 µM (active)
O=[N+]([O-])c1cc([N+](=O)[O-])c2ccc(S(=O)(=O)O)cc2c1O,Potency,[1],inactive
same,Potency,[2],inactive
same,Potency,[3],inactive
same,max response,[4],-17.1% (inactive)
same,Potency,[5],inactive
same,Potency,[6],inactive
same,Potency,[8],inactive
same,Potency,[9],inactive
same,Potency,[10],inactive
same,Potency,[11],inactive
same,Potency,[12],inactive
same,Potency,[13],inactive
same,Potency,[14],inactive
same,Potency,[15],inactive
same,Potency,[16],inactive
same,Potency,[17],inactive
same,Potency,[18],inactive
same,Potency,[19],inactive
same,Potency,[20],inactive
CN(C)CCCOC1(Cc2ccccc2)CCCCCC1,Potency,[1],inactive
same,Potency,[2],inactive
same,Potency,[3],inactive
same,max response,[4],0.0267% (inactive)
same,Potency,[5],inactive
same,Potency,[6],inactive
same,Potency,[8],inactive
same,Potency,[9],inactive
same,Potency,[11],inactive
same,Potency,[12],inactive
same,Potency,[13],inactive
same,Potency,[14],inactive
same,Potency,[15],inactive
same,Potency,[16],inactive
same,Potency,[17],inactive
same,Potency,[18],inactive
same,Potency,[19],inactive
same,Potency,[20],inactive
Clc1ccc(C(Cn2ccnc2)OCc2ccc(Sc3ccccc3)cc2)c(Cl)c1 (configuration not stated),Potency,[1],inactive
same,Potency,[2],inactive
same,Potency,[3],inactive
same,max response,[4],-2.43% (inactive)
same,Potency,[5],inactive
same,Potency,[6],inactive
same,Potency,[8],inactive
same,Potency,[9],inactive
same,Potency,[10],inactive
same,Potency,[11],inactive
same,Potency,[12],inactive
same,Potency,[13],inactive
same,Potency,[14],inactive
same,Potency,[15],inactive
same,Potency,[16],inactive
same,Potency,[17],inactive
same,Potency,[18],inactive
same,Potency,[19],inactive
same,Potency,[20],inactive
CCCCCCCCOC(=O)c1ccc(O)cc1,Potency,[1],38.8 µM (active) and 49 µM (active)
same,Potency,[2],27.4 µM (active)
same,Potency,[3],inactive
same,Potency,[4],27.4 µM (active)
same,Potency,[5],43.5 µM (active) and 43.6 µM (active)
same,Potency,[6],inactive and 43.6 µM (active)
same,Potency,[8],inactive and 43.6 µM (active)
same,Potency,[9],inactive and 49 µM (active)
same,Potency,[11],43.5 µM (active) and 43.6 µM (active)
same,Potency,[12],inactive
same,Potency,[13],inactive and 43.6 µM (active)
same,Potency,[15],inactive
same,Potency,[16],24.5 µM (active)
same,Potency,[17],43.5 µM (active)
same,Potency,[18],48.8 µM (active) and 49 µM (active)
same,Potency,[19],inactive
same,Potency,[20],inactive
COC(=O)C1=C(C)NC(C)=C(C(=O)OCCc2ccc(N3CCN(C(c4ccccc4)c4ccccc4)CC3)cc2)C1c1cccc([N+](=O)[O-])c1 (configuration not stated),Potency,[1],inactive
same,Potency,[2],inactive
same,Potency,[3],inactive
same,max response,[4],0.767% (inactive)
same,Potency,[5],inactive
same,Potency,[6],inactive
same,Potency,[7],inactive
same,Potency,[8],inactive
same,Potency,[9],inactive
same,Potency,[11],inactive
same,Potency,[12],inactive
same,Potency,[13],inactive
same,Potency,[14],inactive
same,Potency,[15],inactive
same,Potency,[17],inactive
same,Potency,[18],inactive
same,Potency,[19],inactive
same,Potency,[20],inactive
C1CCCC1,Potency,[1],inactive
same,Potency,[2],inactive
same,Potency,[3],inactive
same,max response,[4],-2.57% (inactive)
same,Potency,[5],inactive
same,Potency,[6],inactive
same,Potency,[7],inactive
same,Potency,[8],inactive
same,Potency,[9],inactive
same,Potency,[11],inactive
same,Potency,[12],inactive
same,Potency,[13],inactive
same,Potency,[15],inactive
same,Potency,[16],inactive
same,Potency,[17],inactive
same,Potency,[18],inactive
same,Potency,[19],inactive
same,Potency,[20],inactive
CCC(C)(C)C1CCCCC1OC(C)=O (configuration not stated),Potency,[1],inactive
same,Potency,[2],inactive
same,Potency,[3],inactive
same,max response,[4],6.6% (inactive)
same,Potency,[5],inactive
same,Potency,[6],inactive
same,Potency,[8],inactive
same,Potency,[9],inactive
same,Potency,[10],inactive
same,Potency,[11],inactive
same,Potency,[12],inactive
same,Potency,[13],inactive
same,Potency,[14],inactive
same,Potency,[15],inactive
same,Potency,[16],inactive
same,Potency,[17],inactive
same,Potency,[18],inactive
same,Potency,[19],inactive
same,Potency,[20],inactive
